Source: PubChem
GIRK2 activator: GIRK2 channel activators by thallium flux. P48051. HEK293 GIRK2/NPY4 cells, thallium flux fluorescence. activation (% efficacy), % for hits at 37.5 µM. 34,000 tested, under 10 active. AID 1259324;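 active = primary screen hit, no activity in plain HEK293 cells, and in GIRK2-only cells above 5% efficacy rising with concentration; inactive = the rest, including fluorescent compounds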;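 note: efficacy is normalized control-subtracted fluorescence 15 s after thallium addition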
AMPAR-TARP mod: modulates AMPAR-stargazin complexes. O88602+P19491. HEK293 GluA2+stargazin, membrane potential dye (FDSS), glutamate EC50; hits were called plate by plate, in both directions. calls only at 30 µM. actives 3.5% (n = 40,000). AID 1259245;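 active = any of four per-well response measures lying three or more SD from its plate-wide compound average, in either direction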
Target sequence (O88602 whole entry, looked up): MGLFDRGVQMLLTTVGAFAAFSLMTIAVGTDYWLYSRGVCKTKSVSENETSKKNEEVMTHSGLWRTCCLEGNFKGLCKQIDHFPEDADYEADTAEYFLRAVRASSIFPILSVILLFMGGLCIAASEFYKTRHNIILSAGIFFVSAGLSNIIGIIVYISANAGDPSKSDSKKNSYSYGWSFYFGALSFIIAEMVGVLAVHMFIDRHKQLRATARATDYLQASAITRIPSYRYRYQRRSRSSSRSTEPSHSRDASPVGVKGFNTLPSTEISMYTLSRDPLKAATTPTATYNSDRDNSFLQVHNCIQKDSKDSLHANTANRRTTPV
Target sequence (P19491 whole entry, looked up): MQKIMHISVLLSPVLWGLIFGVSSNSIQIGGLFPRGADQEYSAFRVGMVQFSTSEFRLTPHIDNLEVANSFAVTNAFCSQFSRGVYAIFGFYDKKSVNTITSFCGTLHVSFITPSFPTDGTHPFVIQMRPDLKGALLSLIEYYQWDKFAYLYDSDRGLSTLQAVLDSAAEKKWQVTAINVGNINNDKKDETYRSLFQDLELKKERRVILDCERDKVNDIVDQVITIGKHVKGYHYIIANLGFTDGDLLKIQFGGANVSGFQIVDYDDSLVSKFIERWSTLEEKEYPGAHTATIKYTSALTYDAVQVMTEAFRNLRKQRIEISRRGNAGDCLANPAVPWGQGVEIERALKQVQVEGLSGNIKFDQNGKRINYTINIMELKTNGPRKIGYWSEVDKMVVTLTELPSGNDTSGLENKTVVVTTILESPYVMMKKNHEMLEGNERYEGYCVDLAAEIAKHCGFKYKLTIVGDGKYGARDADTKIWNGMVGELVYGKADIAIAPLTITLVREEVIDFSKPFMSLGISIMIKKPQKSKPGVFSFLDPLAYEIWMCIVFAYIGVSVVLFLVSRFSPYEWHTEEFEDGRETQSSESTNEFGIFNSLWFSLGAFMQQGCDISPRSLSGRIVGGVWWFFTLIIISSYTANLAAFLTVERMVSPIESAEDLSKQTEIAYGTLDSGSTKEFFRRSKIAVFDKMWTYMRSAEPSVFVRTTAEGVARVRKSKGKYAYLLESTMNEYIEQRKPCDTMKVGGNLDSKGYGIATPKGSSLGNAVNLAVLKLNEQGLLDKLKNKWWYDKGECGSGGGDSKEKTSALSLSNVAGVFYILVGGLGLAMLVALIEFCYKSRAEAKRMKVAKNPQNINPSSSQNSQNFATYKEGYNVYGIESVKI
Of the large screens only hits and unclear results are named; the others gave an inactive call. The entries come from a sample that favours hits as a whole.

O=S(=O)(/C=C/c1ccccc1)N1CCN(c2ccc(-c3ccco3)nn2)CC1	none
Cc1cccc(Cn2c(=O)c3nscc3n(CC(=O)Nc3ccccc3C)c2=O)c1	none
COc1ccccc1NC(=O)c1nn(-c2ccc(F)cc2)cc1OCc1ccccc1	AMPAR-TARP mod active
COCc1c(C(=O)Nc2ccc(NC(C)=O)cc2)nnn1-c1cc(C)cc(C)c1	none
COc1ccc(NC(=O)CCc2csc(NC(=O)c3ccco3)n2)cc1Cl	none
O=C(c1ccco1)N1CCC(c2nnc(-c3ccco3)o2)CC1	none (no result: GIRK2 activator)
COc1ccc(C(=O)NCCn2ncc3c(N4CCCCCC4)ncnc32)cc1OC	none
O=C(c1ccc([N+](=O)[O-])cc1)N1CCN(c2ccc(NCC3CCCO3)nn2)CC1 (stereo not given)	none
COc1ccc(OC)c(COCC(O)CN2CCc3ccccc3C2)c1 (stereo not given)	none
COc1ncccc1C(=O)Nc1onc2c1CSC2	AMPAR-TARP mod active
Cc1ccc(S(=O)(=O)c2c(C)nn(C(C)(C)C)c2OC(=O)c2cccc(C)c2)cc1	none (no result: GIRK2 activator)
c1ccc(CSc2nc3ccccc3[nH]2)nc1	none
CC(=O)Nc1ccc(S(=O)(=O)N2CCN(c3ccc(NCC4CCCO4)nn3)CC2)cc1 (stereo not given)	none
Cc1ccc(-n2nc3c(c2-n2cccc2)CN(C(=O)c2ccc(F)c(F)c2)C3)cc1	none
COc1ccc(Cl)cc1NC(=O)CN1CCN(S(=O)(=O)c2ccc(C)cc2)CC1	none (no result: GIRK2 activator)
O=C(CCn1cnc2c(cnn2-c2ccccc2)c1=O)N1CCN(C(=O)c2ccco2)CC1	none (no result: AMPAR-TARP mod)
Cc1c(C)n2c3c(=O)n(C)c(=O)n(C)c3nc2n1CC(O)CO (stereo not given)	AMPAR-TARP mod active
CSc1ccccc1C(=O)N1CCC(c2nnc(-c3ccc(F)cc3)o2)CC1	none
O=C(CN1CCN(c2nccn2-c2cccc(Cl)c2)CC1)N1CCOCC1	none
CSc1ccccc1NC(=O)C(=O)NCC1CCN(Cc2ccco2)CC1	none
Cc1c(Cl)cccc1NC(=O)Cn1c(=O)c(CNc2ccccc2)cc2cc3c(cc21)OCCO3	AMPAR-TARP mod active
CC1CC(C)CN(Cc2nc3c(c(=O)n(C)c(=O)n3C)n2CC(=O)C(C)(C)C)C1 (stereo not given)	AMPAR-TARP mod active
COC(=O)C1=C(CS(=O)(=O)c2cc(Cl)ccc2OC)NC(=O)NC1c1ccccc1 (stereo not given)	AMPAR-TARP mod active
CC(C(=O)Nc1nc2ccc(S(C)(=O)=O)cc2s1)N1C(=O)c2ccccc2S1(=O)=O (stereo not given)	none (no result: GIRK2 activator)
C=Cc1ccc(CN2C(=O)N(c3ccc(CC)cc3)C3CS(=O)(=O)CC32)cc1 (stereo not given)	AMPAR-TARP mod active (no result: GIRK2 activator)
CCN(C(=O)C1CN(C(C)=O)C1)c1cccc(C)c1	none
O=C(Nc1ccc2cn[nH]c2c1)c1ccc(=O)[nH]n1	AMPAR-TARP mod active
O=C(CCCS(=O)(=O)c1ccccc1)Nc1nc(-c2ccc(Cl)s2)cs1	none
COc1ccc(C(=O)Oc2c(S(=O)(=O)c3ccc(C)cc3)c(C)nn2C(C)(C)C)cc1OC	AMPAR-TARP mod active (no result: GIRK2 activator)
CCN(CC)S(=O)(=O)CCNC(=O)c1ccccc1	AMPAR-TARP mod active (no result: GIRK2 activator)
COc1ccc2nc(-c3ccc(C)c(NS(=O)(=O)c4ccc(C(C)=O)cc4)c3)cn2n1	AMPAR-TARP mod active
CS(=O)(=O)c1ccc(NC(=S)N2CCCc3ccccc32)cc1	none
COc1ccc(NC(=O)c2cccc(C)c2)cc1N1CCCCC1=O	none
NC(=O)CSc1nc(-c2ccccc2)c(NC(=O)c2ccccc2Cl)s1	none
O=C(Cc1cc(-c2ccccc2F)on1)NCCc1ccccc1	none
Cn1cccc1C(CNS(=O)(=O)CCc1ccccc1)N1CCCC1 (stereo not given)	none
CCn1c(SCc2nc(-c3ccc(OC)cc3OC)no2)nc2ccccc2c1=O	none (no result: GIRK2 activator)
CCCn1c(=O)c2c(nc3n2CC(C)CN3c2ccccc2OC)n(C)c1=O (stereo not given)	AMPAR-TARP mod active (no result: GIRK2 activator)
COc1ccc(C)c2sc(N(CCN3CCOCC3)C(=O)c3ccc([N+](=O)[O-])s3)nc12	AMPAR-TARP mod active (no result: GIRK2 activator)
CC(NC(=O)c1nc(-c2cnccn2)no1)c1ccccc1 (stereo not given)	none
O=S(=O)(c1cccc(Cl)c1)N1CCN(c2ccc3nnc(-c4ccco4)n3n2)CC1	none
CC1Cc2cc(-c3cc(CC(=O)NCc4ccco4)no3)ccc2O1 (stereo not given)	AMPAR-TARP mod active
O=c1nc(SCc2cccc([N+](=O)[O-])c2)c2c(n1CC1CCCO1)CCC2 (stereo not given)	none
CCc1cc2c(N3CCN(c4nc(C)cc(C)n4)CC3)ncnc2s1	none (no result: GIRK2 activator)
Cc1cccc2sc(NC(=O)c3ccno3)nc12	none
Cc1ccc(S(=O)(=O)c2nc(-c3ccccc3C)oc2N2CCC(C(N)=O)CC2)cc1	none
CCOc1ccccc1-c1noc(Cn2c(=O)n(Cc3ccc(F)cc3)c(=O)c3sccc32)n1	none
Cc1ccc(S(=O)(=O)CCCC(=O)N(CCN(C)C)c2nc3c(C)cccc3s2)cc1	none
Cc1cc(C)n(CCN2CCCN(C(=O)C3(c4ccc(Cl)cc4)CCCC3)CC2)n1	none
O=C(c1ccc2ncsc2c1)N1CCC(Cn2cccn2)CC1	none
CCOc1ccc2c(c1)sc(=NC(=O)c1cc(C)no1)n2CC	none
CCCCc1ccc(-n2c(C)cn3c4c(=O)n(CCOCC)c(=O)n(C)c4nc23)cc1	none (no result: GIRK2 activator)
CS(=O)(=O)N1CCC(C(=O)Nc2nnc(-c3ccco3)o2)CC1	none (no result: AMPAR-TARP mod)
CCc1ccc(NCc2cc3ccc(OC)cc3n(CC(=O)Nc3ccc(OC)cc3)c2=O)cc1	AMPAR-TARP mod active
CCOCCn1c(=O)c2c(nc(-n3nc(C)cc3C)n2Cc2ccc(F)cc2)n(C)c1=O	none
O=C(C1CCCC1)N1CCN(c2ccc(-c3ccc(Cl)cc3)nn2)CC1	AMPAR-TARP mod active
O=C(NCc1n[nH]c(=O)c2ccccc12)c1cccc(-n2cnnn2)c1	AMPAR-TARP mod active
COc1cccc2sc(NC(=O)c3ccc(S(=O)(=O)C(C)C)cc3)nc12	AMPAR-TARP mod active
N#Cc1ccccc1NC(=O)CCCS(=O)(=O)c1ccccc1	none
O=C(Cn1nc(C(=O)N2CCOCC2)cc1C1CC1)Nc1ccc(F)c(F)c1F	none
CCc1ccc(S(=O)(=O)NCCOc2ccc(-c3ccco3)nn2)s1	none
Cc1cccc(S(=O)(=O)NCC(C)(O)c2ccc3c(c2)OCO3)c1 (stereo not given)	none
Cc1ccc(S(=O)(=O)NCC2CCN(C)CC2)c(C)c1	none
O=C(NCC1(O)CCc2ccccc21)Nc1cccc(C(F)(F)F)c1 (stereo not given)	AMPAR-TARP mod active
CNC(=O)c1nsc(C(=O)NCc2cccc(C(F)(F)F)c2)c1N	none
CCC(C)NC(=O)Cn1cnc2c(sc3nc(C)cc(C)c32)c1=O (stereo not given)	AMPAR-TARP mod active
COc1cc(NC(=O)c2n[nH]nc2Nc2cccc(Cl)c2)cc(OC)c1	AMPAR-TARP mod active
Cc1cc(NC(=O)Cc2ccc(C(C)C)cc2)n(C(C)C)n1	none
O=C(NCCn1ncc2c(N3CCCC3)ncnc21)c1ccc(=O)oc1	AMPAR-TARP mod active (no result: GIRK2 activator)
Cc1cc(C)c2c(n1)sc1c(N3CCN(CCO)CC3)ncnc12	AMPAR-TARP mod active
COc1ccc(S(=O)(=O)Nc2ccc3c(c2)N(C(=O)C2CC2)CC3)cc1	none
COc1ccc(CCS(=O)(=O)NCC2CCN(C)CC2)cc1	none
CC(C)Cc1cnc2c(c1SCC(=O)NC1CCCC1)c(=O)n(C)c(=O)n2C	AMPAR-TARP mod active (no result: GIRK2 activator)
Cc1ccccc1-c1ccc(N2CCC(C(=O)Nc3ccc4c(c3)OCO4)CC2)nn1	none
O=C(NCC1(O)CCCC1)c1cccc(Br)c1	none
Cc1csc(C(=O)NCCN2CCN(S(C)(=O)=O)CC2)c1	none (no result: AMPAR-TARP mod)
